Measured values from PubChem BioAssay (NCI).
Compounds without any hit were thinned out: in the full panel of roughly 83,000, 20% have a hit.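 Percent growth is the endpoint: 0 to 100 indicates growth inhibition (40 means 60% inhibition), 0 means no net growth, and negative values indicate cell death.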 Activity calls are given as the source filed them. Rule for the calls: active = growth percent below 10; inactive = the rest.

test system: HL-60(TB) leukemia; assay: NCI-60 one-dose screen, 48 h (100 = growth as untreated, 0 = no growth, -100 = all killed); conditions: 10 µM unless noted

| SMILES | growth |
| --- | --- |
| CCC(C)[C@H]1OC(=O)[C@H](C(C)C)N(C)C(=O)[C@@H](C(C)C)OC(=O)[C@H](C(C)C)N(C)C(=O)[C@@H](C(C)CC)OC(=O)[C@H](C(C)C)N(C)C1=O (stereo not given in full) | -47.7% (active) |
| C=C(C)[C@@H]1CC[C@]2(C(=O)ON)CC[C@]3(C)[C@H](CC[C@@H]4[C@@]5(C)C/C(=C/c6ccc(Br)cc6)C(=O)C(C)(C)[C@@H]5CC[C@]43C)[C@@H]12 | 43.6% (inactive) |
| Cc1ccc(-n2cc(/C=C/C(=O)c3ccc(S(C)(=O)=O)cc3)c(-c3ccc(S(C)(=O)=O)cc3)n2)cc1 | 69.4% (inactive) |
| CCNC(=O)Oc1ccc(/C(=C(/C)c2ccc(Cl)cc2)c2ccc(OCCN(C)C)cc2)cc1 | 52.7% (inactive) |
| CCCCCCCn1cc2c(NCCc3ccccc3)ncnc2n1 | 106% (inactive) |
| Cc1ccc(NC(=O)N[C@@H](Cc2cc(F)cc(F)c2)C(=O)NC2C(=O)N3CCC[C@H]3C(=O)N3CCCC[C@H]3C(=O)N[C@@H](C)C(=O)N3C[C@H](C)C[C@H]3C(=O)O[C@H]2C)c(F)c1 (stereo not given in full) | 13.4% (inactive) |
| CS(=O)(=O)c1ccc(-c2nc3ccccn3c2C=Nc2ccc(Cl)cc2)cc1 | 59.7% (inactive) |
| COc1ccc(-c2nc(C#N)c(N3CCC(S(=O)(=O)N4CCOCC4)CC3)o2)cc1 | 117% (inactive) |
| NC/C(=C/F)COc1ccc2nc(NCc3cccnc3)oc2c1 | 125% (inactive) |
| CS(=O)(=O)c1ccc(-c2nc3ccccn3c2/C=N/Nc2nc(-c3ccc(Cl)cc3)cs2)cc1 | 99.2% (inactive) |
| COc1ccccc1/C=C/C=N/NC1=NC2C(S1)N(C)C(=O)N2C (stereo not given) | -22.1% (active) |
| O=C1[C@H]2Cc3c([nH]c4ccccc34)[C@@H](c3ccc(Br)cc3)N2C(=O)CN1C1CCN(CC2CCCCC2)CC1 | -70.6% (active) |
| CS(=O)(=O)c1ccc(-c2nn(-c3ccccc3)cc2/C=N/NC(=O)c2ccncc2)cc1 | 81.1% (inactive) |
| CN1CCN(c2ccc(Nc3nc(NCCNS(=O)(=O)c4ccc5ccccc5c4)c4sccc4n3)cc2)CC1 | -29.5% (active) |
| O=c1oc2ccc(-c3ccc(F)cc3F)cc2c(=O)n1-c1ccc(F)c(F)c1 | -18.9% (active) |
| CCN1C(=O)N(CC)C2C1NN=C1SC(c3ccccc3)=CC(=O)N12 (stereo not given) | -2.48% (active) |
| CCCN1C=C/C(=C\C(=O)n2ccc3ccccc32)c2ccccc21 | 87.4% (inactive) |
| O=C1/C(=C/c2cc(F)cc(F)c2)Cc2cc3c(cc21)OCO3 | 3.69% (active) |
| COc1cc(O)c2c(c1)[C@H]1O[C@@H]1C[C@H](O)[C@H](O)C(=O)/C=C\C[C@H](C)OC2=O | 0.185% (active) |
| Oc1ccc(CSc2nnc(-c3cnccn3)o2)c2cccnc12 | -11.5% (active) |

| SMILES | growth |
| --- | --- |
| CN1CCC[C@]2(C)[C@H]3CC[C@@H]4[C@@H]5[C@H]6OC[C@@]5(CCC6(C)C)CC[C@@]4(C)[C@]3(C)CC[C@H]2C1(C)C | 30.6% (inactive) |
| c1cc(-c2nc3ccc4[nH]ncc4c3c3c2CCCC3)[nH]n1 | 80.8% (inactive) |
| O=C(CCCCCCNC(=O)c1csc(Br)n1)NO | 5.2% (active) |
| COc1ccc(NC(=O)c2sc3nc(-c4cnccn4)cc(-c4cccs4)c3c2N)cc1 | 56.2% (inactive) |
| Cc1nn(-c2ccccc2)c2ncnc(N/N=C/c3ccccc3O)c12 | -7.88% (active) |
| COc1ccc2[nH]cc(-c3nn4cc(-c5ccncc5)nc4s3)c2c1 | 54.9% (inactive) |
| O=C(NNc1nc2cc(F)cc(F)c2n2cccc12)c1ccncn1 | -7.85% (active) |
| CCOc1c(C#N)c(Nc2ccc(S(N)(=O)=O)cc2)c(C#N)c2nnc(C)n12 | 114% (inactive) |
| CN1CCN(Cc2ccc(NC(=O)c3cncc(C#Cc4cnc(N)nc4)c3)cc2C(F)(F)F)CC1 | 19.4% (inactive) |
| N#Cc1c(-c2ccc(Cl)cc2)nc2c(-c3ccccc3)c(Nc3ccccc3)nn2c1N | 91.3% (inactive) |
| Cc1cccc2sc(/N=C(\N)C(Cl)(Cl)Cl)nc12 | 103% (inactive) |
| CC(C)(C)OC(=O)N1C(=O)c2c(c3c4ccccc4[nH]c3c3ccc4ccccc4c23)C1=O | 39.6% (inactive) |
| N=c1c2cc(-c3ccccc3)oc2ncn1/N=C/c1ccc(Cl)cc1 | 116% (inactive) |
| CC(C)(C)OC(=O)NCc1ccc(CNc2c([N+](=O)[O-])cnc3ccccc23)cc1 | 49.1% (inactive) |
| CC(=O)c1ccc(Nc2nc(SC(C)C)nc(-c3ccccc3)c2C#N)cc1 | 83.8% (inactive) |
| Cc1ccc2c(n1)C(=O)C(Cl)=C(Nc1ccc(C#N)cc1)C2=O | 17.4% (inactive) |
| N=c1c2cc(-c3ccccc3)oc2ncn1/N=C/c1ccccc1 | 58.8% (inactive) |
| N#C/C(=C\c1ccc(N2CCCCC2)cc1)C(=O)Nc1sc2c(c1C#N)CCC2 | 98.7% (inactive) |
| Cc1ccc2sc3c(c2c1)OC(N)=C(C#N)C3c1cccc(F)c1 (stereo not given) | -0.493% (active) |
| COc1ccc(/C(N)=N/C(N)=N/c2nc3ccccc3s2)cc1 | 108% (inactive) |
